# Bioassay records as filed in PubChem.
# Shown is part of a subset that was picked to be rich in hits.
# DT40 TDP1 CPT = DT40-hTDP1 cell growth loss with CPT; Potency, µM (titrated, usually from 46.2 µM), for the others: at the highest dose activity change, negative = growth inhibition, most hits filed as inhibitors; 12% of 420,000 active; chicken DT40 Tdp1-/-;hTDP1 cells + 20 nM CPT, ATP luminescence, 48 h; AID 686979; note: potency is the fitted concentration of half-maximal effect; nearly all actives have a fitted effect of over 55% in size
#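 Chicken DT40 Tdp1-/- cells complemented with human TDP1, 400 cells/well, exposed to compounds plus 20 nM camptothecin for at least 48 h at 37 C; viability read as ATP content by CellTiter-Glo luminescence.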
# 12-LOX inh = blocks human arachidonate 12S-lipoxygenase; 1.1% of 580,000 active; P18054; Potency, µM (series often up to 108 µM), without a hit: top-dose activity change, negative = inhibition, most hits filed as inhibitors; purified 12hLO, xylenol orange hydroperoxide absorbance; note: potency is the fitted concentration of half-maximal effect
# Target sequence (P18054 whole entry, looked up): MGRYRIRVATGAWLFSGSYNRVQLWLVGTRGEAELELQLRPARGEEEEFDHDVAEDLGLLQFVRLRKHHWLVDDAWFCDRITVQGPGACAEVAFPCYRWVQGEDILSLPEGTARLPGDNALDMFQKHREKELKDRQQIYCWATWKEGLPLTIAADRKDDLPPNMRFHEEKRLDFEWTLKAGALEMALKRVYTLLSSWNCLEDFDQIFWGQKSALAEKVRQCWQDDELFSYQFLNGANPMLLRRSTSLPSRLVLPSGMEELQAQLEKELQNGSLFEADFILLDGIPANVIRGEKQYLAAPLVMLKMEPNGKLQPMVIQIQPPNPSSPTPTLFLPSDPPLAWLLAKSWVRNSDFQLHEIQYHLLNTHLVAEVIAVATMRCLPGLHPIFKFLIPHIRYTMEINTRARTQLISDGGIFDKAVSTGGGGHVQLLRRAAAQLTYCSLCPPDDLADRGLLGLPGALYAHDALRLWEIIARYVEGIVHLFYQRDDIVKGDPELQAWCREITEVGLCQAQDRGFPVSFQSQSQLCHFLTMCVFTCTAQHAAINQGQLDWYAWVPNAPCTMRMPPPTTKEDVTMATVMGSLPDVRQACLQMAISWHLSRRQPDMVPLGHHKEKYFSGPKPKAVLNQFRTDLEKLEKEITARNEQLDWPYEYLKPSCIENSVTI
#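 Hydroperoxide product was detected by ferrous iron/xylenol orange as the 573 to 405 nm absorbance ratio. Arachidonic acid at 40 uM (final) was turned over for 30 min at room temperature by 150 nM human 12hLO, pH 7.0 Hepes buffer, after 15 min compound preincubation.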
# TDP1 cell noCPT = qHTS for Inhibitors of human tyrosyl-DNA phosphodiesterase 1 (TDP1): qHTS in cells in absence of CPT; DT40 Tdp1-/- hTDP1 cells, no CPT, ATP luminescence, 48 h; Potency, µM (doses to about 46.2 µM), without a hit: at the top dose activity change, negative = growth inhibition, actives largely listed as inhibitors; 15% of 420,000 active; AID 686978, 2013; note: potency is the fitted concentration of half-maximal effect; nearly all actives have a fitted effect of over 55% in size
#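 Chicken DT40 Tdp1-/- cells stably complemented with human TDP1 were seeded at 400 cells/well with DMSO in place of 20 nM camptothecin. After compound pinning, cells grew at least 48 hr at 37 °C; viability read by CellTiter-Glo luminescence.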
# IL-1B inflam inh = blocks inflammasome-driven IL-1 beta release | THP-1 LPS/ATP IL-1B secretion, AlphaLISA, 16 h; active compounds read low | activity change, % at 57.5 µM | 4.7% of 360,000 active | AID 743279; in the data active = activity change below about -50%; inconclusive = mostly about -30% to -49%
#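 THP-1 cells pretreated 1 hr with compounds (up to 57.5 uM final), then stimulated with LPS (250 ng/mL final) plus ATP (1.25 mM final); secreted IL-1B measured by AlphaLISA after 16 hr, decreased signal indicating inhibition.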
# HT1080 IDH1KD tx = toxicity to HT-1080 IDH1 knockdown cells (counter line); HT-1080 IDH1 knockdown viability, ATP luminescence, 48 h; Potency, µM (series often up to 46.1 µM), for inactives: top-dose activity, negative = toxicity, actives largely listed as cytotoxic; 2% of 360,000 active; AID 686971;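 note: potency is the fitted concentration of half-maximal effect; 0% = DMSO wells and -100% = cell-free medium wells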
#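 In this qHTS, HT-1080 cells depleted of IDH1 are exposed for 48 h at 37 °C to compound titrations. Toxicity is scored from CellTiter-Glo luminescence, with DMSO as full viability and medium alone as none.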
# HT1080-NT tox = kills 2HG-producing HT-1080-NT fibrosarcoma cells | HT-1080-NT fibrosarcoma viability, CellTiter-Glo ATP luminescence, 48 h | Potency, µM (doses to about 46.1 µM), inactives show at the highest dose activity, negative = less viability, hits mostly cytotoxic | 1.6% of 360,000 active;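 note: NT is the 2HG producing partner of a matched IDH1 knockdown line; potency is the fitted concentration of half-maximal effect; 0% = DMSO-treated cells and -100% = media-only wells without cells; nearly all actives have a fitted effect of over 55% in size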
#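 Compounds were tested in concentration-response format on HT-1080-NT cells for 48 hours at 37 degrees C. Cell viability came from CellTiter-Glo luminescence; curves were classified by r2, response magnitude and activity.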
# The depositor's hits bear a star; i = inactive; ? = inconclusive; · = no result given; [ ] = another dose, or the depositor's remark. Unless noted, calls come from the whole dose curve; as a rule, active = well fitted curve in the direction sought with a large enough effect; inconclusive = small, poorly fitted or top-dose-only effect, or another doubt; inactive = no such curve, though single readings can be large; an effect the other way counts as inactive or inconclusive. Unless noted, % is set by controls: 0 for no effect and ±100 for the full control effect.
SMILES,DT40 TDP1 CPT,12-LOX inh,TDP1 cell noCPT,IL-1B inflam inh,HT1080 IDH1KD tx,HT1080-NT tox
Cc1cc(C)n2nc(N(Cc3ccc(C#N)cc3)S(=O)(=O)c3ccc(Cl)cc3)nc2n1,·,-4%,·,·,·,·
Cc1ccsc1CNC(=O)CSCC#N,·,-11%,·,·,·,·
CCOc1ccc(C2CC(c3cccc(C)c3)n3ncnc3N2)cc1 (stereo not drawn),13µM*,420%,23µM*,-12,-7%,4%
O=c1ccc(/C=C/c2ccccc2)nn1Cc1ccc(F)cc1,5%,?,-23%,-60*,-27%,-4%
COc1ccccc1C1C=C(c2ccc(Cl)cc2)Nc2nc(-c3ccc(Cl)cc3)nn21 (stereo not drawn),16µM*,?,?,·,·,·
CCOc1ccc(NC(=O)CSc2nccc(-c3ccc(Br)cc3)n2)cc1,·,18%,·,·,·,·
O=C(Nc1ccccc1NC(=O)c1c(F)c(F)c(F)c(F)c1F)c1c(F)c(F)c(F)c(F)c1F,-7%,0%,-23%,-108*,?,?
Cc1ccc(S(=O)(=O)N(C)[C@H]2C[C@H]3c4[nH]c5ccccc5c4CCN3C[C@H]2[C@H](C)O)cc1,21µM*,13%,?,-7,-25%,-27%
COC(=O)[C@@H]1Cc2ncn(C)c2CN1S(=O)(=O)c1ccc(OC)cc1,·,32µM*,·,·,·,·
Cc1ccccc1OCc1nc2ccccc2[nH]1,23µM*,-3%,16µM*,18,-20%,-12%
COc1ccc(F)cc1-c1cc(NC=O)c2ncc(-c3cccc(C(=O)N(C)C)c3)n2c1,?,-25%,23µM*,-15,-23%,?
COc1ccc(C(=O)OCC(=O)NC23CC4CC(CC(C4)C2)C3)c(O)c1,23µM*,-29%,?,13,-14%,0%
COCCn1c(=O)cnc2cnc(Nc3cccc(OC)c3)nc21,9.2µM*,?,?,·,·,·
CCCCCn1c(C(Cc2ccccc2)NC(C)=O)nc2ccccc21 (stereo not drawn),?,0%,26µM*,-14,3%,15%
Cc1cc(Cl)c2oc(C(=O)N(C)CCCN3CCOCC3)c(C)c2c1,?,0%,16µM*,0,-4%,-29%
O=C1CCN(Cc2ccc(F)cc2F)CCCC(c2nc(-c3cnccn3)no2)CCN1 (stereo not drawn),·,53%,·,·,·,·
C[C@@H]1CN(C(=O)c2ccc(-c3nnn(C)n3)cc2)C[C@@]1(O)C1CC1,·,26%,·,·,·,·
Cn1cnc2cc(NCc3ccc(Cl)cc3)ccc21,?,4%,?,-4,5%,-2%
C=CCc1cccc(/C=N/c2ncn[nH]2)c1O,3%,-9%,6%,0,1%,9%
O=C(O)CSc1cc(NS(=O)(=O)c2cccc([N+](=O)[O-])c2)c2ccccc2c1O,2.3µM*,?,1.8µM*,-86*,18µM*,13µM*
CC(=O)Nc1ccc2nc(NC(=O)c3ccco3)sc2c1,?,9%,?,-3,-2%,-12%
O=C(NCCCN1CCCc2ccccc21)C1Cn2cccc2C(=O)N1Cc1cccnc1 (stereo not drawn),·,41%,·,·,·,·
CSc1cccc(NC(=S)N(Cc2ccccc2)Cc2cccnc2)c1,-19%,13%,?,?,0%,-6%
Cc1[nH]c2ccc(F)cc2c1CC(=O)NCC(C)(C)CN(C)C,·,19%,·,·,·,·
